# FUS yeast rescue – qHTS for Suppressors of FUS Proteinopathy: Primary screen using FUS-linked yeast assay. S. cerevisiae FUS-expressing, growth rescue, OD600, 24 h. Potency, µM (titrated, usually from 76.6 µM), most hits filed as activators. 390,000 tested, 0.24% active. AID 1347120, 2019;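 also: plate controls were DMSO vehicle for no effect and reference control for full effect; nearly all actives have a fitted effect of over 55% in size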
#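 Restored growth of FUS-toxic S. cerevisiae, read as 600 nm absorbance after 24 h at 30C in galactose medium (starting OD 0.005). Controls CP55940 and DMSO.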
# Abeta rescue – qHTS for compounds that reverse cellular toxicity of Amyloid beta (A-beta) peptide in yeast: Primary Screen | yeast expressing A-beta42, growth rescue, OD600, 48 h; response scale: 0% DMSO, 100% iron-clioquinol control | AID 1347071, 2019 | 410,000 tested, 0.063% active | Potency, µM (highest dose often 46.1 µM), actives largely listed as activators; also: nearly all actives have a fitted effect of over 55% in size
#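 Yeast growth medium received pinned compounds, then yeast cells expressing toxic A-beta were added; plates incubated at 30 C for 48 hr. Growth read as absorbance at 600 nm, normalized to DMSO and equimolar FeCl3 plus clioquinol controls.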
# TDP43 rescue – qHTS of TDP-43 Inhibitors | 410,000 tested, 1.8% active | Potency, µM (doses to about 46.1 µM), inactives show at the top dose growth rescue (activation), usual class: activators | TDP-43 expressing yeast growth rescue, BacTiter-Glo, 24 h; also: % of control where 0% means no effect; nearly all actives have a fitted effect of over 50% in size
#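 Luminescence from BacTiter-Glo reports growth of TDP-43-expressing yeast after 24 hr at 30 deg C with compound. Cells were raffinose-pregrown to mid-log, then seeded in galactose medium at OD600=0.02.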
# Mito fusion act – qHTS Assay for Small Molecule Inhibitors of Mitochondrial Division or Activators of Mitochondrial Fusion; S. cerevisiae fusion-defective mutant growth rescue, CellTiterGlo 48 h; 320,000 tested, 0.23% active; Potency, µM (doses to about 46.1 µM), for inactives: at the top dose growth rescue (activation), most hits filed as activators; AID 485298, 2010; also: % of control where 0% means no effect; nearly all actives have a fitted effect of over 45% in size
#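 Luminescent cell viability in 1536-well qHTS format served as the measure of rescued growth in ts fusion-mutant S. cerevisiae cultured on non-fermentable YPEG for 48 hours at 37C.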
# aSyn yeast inh – qHTS of alpha-syn Inhibitors | Yeast expressing alpha-synuclein, growth rescue, BacTiter-Glo, 24 h | Potency, µM (titrated, usually from 46.1 µM), for inactives: at the highest dose growth rescue (activation), hits mostly activators | 370,000 tested, 0.14% active | AID 652106, 2013; also: % of control where 0% means no effect; nearly all actives have a fitted effect of over 65% in size
#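 Galactose-induced alpha-syn yeast (OD600=0.02, raffinose-pregrown) + pinned cpd, 24 hr, 30 deg C; growth by BacTiter-Glo luminescence. Growth restoration scores as activation.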
# Numbers without * were called inactive; i = inactive; u = inconclusive; x = not tested or not shown; [ ] = another dose, or the depositor's remark. The list is not random: actives were taken first. Their share in the collection is about 2.2%. Calls follow the shape of the dose curve; as a rule, active = well fitted curve in the direction sought with a large enough effect; inconclusive = small, poorly fitted or top-dose-only effect, or another doubt; inactive = no such curve, though single readings can be large; an effect the other way counts as inactive or inconclusive. Potency is read from the fitted curve at half-maximal effect.
SMILES,FUS yeast rescue,Abeta rescue,TDP43 rescue,Mito fusion act,aSyn yeast inh
CC1N=C2c3ccccc3N=C(SCC(=O)NCCc3ccc(Cl)cc3)N2C1=O (stereo not drawn),i,i,17.8%,x,x
Cc1ccc(NCSc2ccc(Cl)cc2)cc1,i,u,7.08µM*,x,11.0%
O=C(NC1CCCCN(Cc2cccc(Cl)c2)C1=O)c1cccc(F)c1 (stereo not drawn),i,x,x,x,x
CN1CCN(C(=O)c2cc3c(=O)n4ccccc4nc3s2)CC1,i,i,-10.6%,-1.5%,1.2%
COC(=O)C(=O)Nc1cccc2cccnc12,x,x,x,x,-16.9%
CC(=O)N1CCCc2cc(S(=O)(=O)N3CCC(C(=O)NCc4ccccc4Cl)CC3)ccc21,i,i,-3.9%,x,x
CCCS(=O)(=O)c1ncc(Cl)c(C(=O)N(Cc2ccccc2)Cc2ccco2)n1,i,i,15.8µM*,x,23.2%
O=C1/C(=C/c2ccccc2O)SC(=S)N1Cc1cccnc1,i,i,12.6µM*,0.2%,-16.4%
COCn1c(-c2ccc(OC)cc2)nc2ccccc21,i,i,2.2%,-6.7%,-5.0%
C#CCOc1ccc2c(C)cc(=O)oc2c1,i,i,20µM*,-7.5%,0.1%
Cc1ccc(/C=C/c2onc(C)c2S(=O)(=O)N2CCC(C(=O)N3CC(C)Oc4ccccc43)CC2)cc1 (stereo not drawn),i,i,-4.5%,x,x
O=C1OCCN1C(=O)[C@H]1[C@H](c2ccc(Cl)cc2)C(c2ccc(F)cc2)=NN1c1ccc(Br)cc1,u,i,-22.7%,x,10µM*
CCOC(=O)c1c(C)oc2c(Cl)cc(NS(=O)(=O)c3ccc(Cl)c(C)c3)cc12,u,i,1.0%,x,x
Cc1cccc(C(=O)NCC(=O)N2CCN(c3ccc(Cl)cc3)CC2)c1,i,i,14.0%,8.5%,-10.7%
C[C@H]1[C@@H](OC(=O)Nc2ccc(Br)cc2)CC[C@@]23CCCN2C(=O)CCC[C@@H]13,i,x,x,x,x
O=C(Nc1nc(-c2ccc3c(c2)OCCO3)cs1)C1CCCC1,i,i,11.2µM*,-10.4%,-20.1%
CC[C@@]1(c2ccccc2OC)ON(c2ccccc2C(F)(F)F)C1=O,i,i,17.8µM*,-31.6%,6.5%
O=C(Cc1ccccc1F)Nc1nnc(-c2cccnc2)s1,i,x,x,x,x
CC(NC(=O)OCc1ccccc1)C(=O)Oc1cc2oc(=O)cc(-c3ccccc3)c2cc1Cl (stereo not drawn),i,i,6.31µM*,8.9%,3.3%
CN(CCN(C)c1nc(-c2cccs2)nc2ccccc12)C(=O)OC(C)(C)C,x,x,x,x,-25.9%
Cc1cc(SCC(=O)N/N=C/c2ccc(O)c(O)c2O)c(C)cc1Br,x,i,4.9%,3.7%,15.8µM*
N#Cc1ccccc1NC(=O)C1SC(=Nc2ccccc2)C(C(=O)Nc2ccc(Cl)cc2)=C1N (stereo not drawn),i,i,-1.6%[9.22 µM],-25.0%,4.7%
Cc1ccc(C(=O)/C=C/c2ccc(-c3ccc(C)cc3)o2)cc1,14.1µM*,i,-25.2%,1.6%,22.8%
NC(=S)NN=Cc1nccc2c(C(F)(F)C(F)(F)C(F)(F)F)cccc12,i,i,u,x,7.08µM*
CCN(CC)c1ccc(NC(=O)CSc2nc3ccccc3c(=O)n2-c2cc(S(=O)(=O)N(C)C)ccc2C)cc1,35.5µM*,i,-11.3%,-2.8%,-2.2%
SMILES,FUS yeast rescue,Abeta rescue,TDP43 rescue,Mito fusion act,aSyn yeast inh
O=C(Nc1nnc(C2CC2)o1)c1ccc(S(=O)(=O)N2CCc3ccccc3C2)cc1,i,i,15.8µM*,-4.6%,17.8µM*
O=C(O)c1nn(CCOc2ccc(Br)cc2)c(=O)c2ccccc12,i,i,12.6µM*,-10.7%,4.1%
C#CCOCCOCCOCCNc1nc(N2CCN(C(=O)CCCCCCCCCCNC(=O)[C@@H](CCSC)n3cc(CCO)nn3)CC2)nc(N2CCN(C(=O)CCCCCCCCCCNC(=O)[C@H](CCC(=O)O)n3cc(CCCCCN)nn3)CC2)n1,11.2µM*,i,18.9%,-9.1%,-21.3%
Cc1ccc(OCC(=O)Nc2ccc(OCc3cc(=O)n4ccsc4n3)cc2)cc1,i,i,u,x,x
COc1ccc(NC(=O)CCn2c(=O)c3cccn3c3ccccc32)c(OC)c1,i,i,22.4µM*,-1.3%,8.0%
CCCCn1c(=O)c(-c2ccccc2)c(O)c2ccccc21,i,i,17.8µM*,8.5%,-0.3%
Cc1cccc(C2=NN(c3ccccc3)[C@@H](C(=O)N3CCOC3=O)[C@@H]2c2ccc(F)cc2)c1,5.62µM*,i,1.3%,x,22.9%
COc1cc(NC(=O)Cn2cc(S(=O)(=O)c3ccccc3)c(=O)c3ccccc32)cc(OC)c1,i,i,13.9%,x,x
COc1ccc(Br)c(C(=O)OCC(=O)NC2CCCCCCC2)c1,i,i,u,x,27.3%
COC(=O)[C@]1(CNC(=O)C(F)(F)F)CC(=O)N(C)[C@@H]1c1ccccc1,i,x,x,x,x
CCCOc1ccc(C2(C(=O)O)CCCC2)cc1,i,i,12.6µM*,7.2%,12.9%
COc1ccccc1Nc1cc(C)nc2nc(-c3ccccc3)nn12,i,i,12.6µM*,x,x
Cc1onc(C(=O)NN)c1-c1csc(COc2ccc(Cl)cc2)n1,i,i,11.2µM*,-5.4%,10.7%
Cc1cccc(OCC(=O)Nc2ccc(Cl)c(-c3nc4ccccc4[nH]3)c2)c1,u,i,35.5µM*,x,x
COc1ccc(NC(=O)CSc2nc(C)cc(=O)[nH]2)cc1OC,i,x,x,x,x
NC(=S)Nc1cc2ccccc2c2ccccc12,i,i,22.4µM*,-6.3%,0.3%
O=C(O)Cc1sc(Nc2ccccc2Cl)nc1-c1ccccc1,i,i,1.6%,x,x
CC(C)CNc1ccc2c(c1)OC[C@@H](CC(C)C)NS2(=O)=O,i,x,x,x,x
Cc1nnc(NC(=O)c2ccc(S(=O)(=O)N(C)Cc3ccccc3)cc2)o1,i,u,17.8µM*,-3.3%,u
Fc1ccc(-c2csc(Nc3ccccn3)n2)c(F)c1,i,u,u,-8.7%,-1.7%
Clc1ncnc2scc(-c3ccccc3)c12,i,i,19.4%,-1.2%,14.8%
Fc1ccc2[nH]c(-c3cccs3)cc2c1,i,u,20µM*,x,x
COc1ccc(-c2cc(C(=O)N3CCN(c4ncccn4)CC3)c3ccccc3n2)cc1,i,i,12.6µM*,14.5%,-12.4%
Cc1[nH]c2ccccc2c1/C=N/Nc1ccc([N+](=O)[O-])cc1,i,i,2.82µM*,-1.3%,9.6%
CCOC(=O)CSc1nnc(CNc2ccc(Cl)cc2)n1-c1ccccc1,i,i,u,4.3%,27.4%
Cc1ccccc1C(=O)Nc1sc2c(c1C(=O)NCc1ccco1)CCC(C(C)(C)C)C2 (stereo not drawn),i,i,20.5%,x,x
OCc1ccccc1-c1ccc2nncn2c1,i,i,35.5µM*,x,u

# From PubChem
